Results filed as inconclusive are left out. Active and inactive are the calls of the source. How the source made its calls, unless noted: active means hit-call score of the fitted dose curve at least 0.9, where 1 is the maximum; inactive means score below 0.9.
Tests used:
[1] = CCTE_Mundy_HCI_Cortical_Synap_Neur_Matur_NeuriteLength: CCTE's Synaptogenesis and Neurite Maturation Assay in rat cortical cells for Neurite Length, Mundy Lab (AID 2284214)
Method in brief: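 Rat primary cortical cultures, AraC added DIV 5, dosed DIV 7 through DIV 12 […]. Fixed, MAP2/synaptophysin immunostained with Hoechst; neurite length by high-content imaging, fitted in positive direction versus DMSO.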

[2] = CCTE_Mundy_HCI_Cortical_Synap_Neur_Matur_NeuriteSpotCountPerNeuron: CCTE's Synaptogenesis and Neurite Maturation Assay in rat cortical cells for Neurite Spot Count per Neuron Count, Mundy Lab (AID 2284215)
Method in brief: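 Rat primary cortical cultures given AraC at DIV 5, dosed from DIV 7 to DIV 12 with media change. Fixed, stained for MAP2, synaptophysin and Hoechst; neurite-associated synaptophysin puncta per neuron quantified by high-content imaging versus DMSO.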

[3] = CCTE_Mundy_HCI_Cortical_Synap_Neur_Matur_SynapseCount: CCTE's Synaptogenesis and Neurite Maturation Assay in rat cortical cells for Synapse Count, Mundy Lab (AID 2284218)
Method in brief: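 Rat primary cortical cultures, AraC at DIV 5, chemical dosing DIV 7 to DIV 12 (288.33 h). Fixed cells stained for MAP2, synaptophysin and Hoechst; synapses per neuron counted by high-content imaging, loss of signal versus DMSO.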

[4] = CCTE_Mundy_HCI_Cortical_Synap_Neur_Matur_NeuriteCount: CCTE's Synaptogenesis and Neurite Maturation Assay in rat cortical cells for Neurite Count, Mundy Lab (AID 2284222);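 further: exposure from day 7 to day 12 in vitro with readout at day 12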
Method in brief: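 Rat cortical neurons, 96-well; AraC DIV 5; chemical + media change DIV 7; end DIV 12. Fix PFA/Hoechst, anti-MAP2 + anti-synaptophysin IF. HCI neurite count vs DMSO baseline.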

[5] = CCTE_Mundy_HCI_Cortical_Synap_Neur_Matur_CellBodySpotCount: CCTE's Synaptogenesis and Neurite Maturation Assay in rat cortical cells for Cell Body Spot Count, Mundy Lab (AID 2284223)
Method in brief: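 Primary rat cortical cultures, AraC added at DIV 5; dosed DIV 7 through DIV 12 […]. Fixed, stained for MAP2 and synaptophysin with Hoechst; cell body-associated synaptophysin puncta per neuron counted by high-content imaging, loss vs DMSO.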

[6] = CCTE_Mundy_HCI_hNP1_Pro_ResponderAvgInten: CCTE's Proliferation Assay in human neuroprogenitor cells, Mundy Lab (AID 2284224; active means hit-call score of the fitted dose curve at least 0.9, where 1 is the maximum;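 further: human neural progenitor cells hNP1 derived from WA09 embryonic stem cells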)
Method in brief: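 Human neuroprogenitors (hNP1, WA09 lineage) receive test chemical after 40 to 44 hours of attachment. A four-hour BrdU pulse begins twenty hours later, followed by fixation and high content imaging; signal is referenced to DMSO controls.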

[7] = UKN2_HCS_IMR90_cell_viability: Viability Assessment in the University of Konstanz (UKN) Leist Lab Neural Crest Cell Migration Assay in human induced IMR90 Pluripotent Stem Cells (UKN2) (AID 2284233);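 further: viability of neural crest cells differentiated from IMR90 iPSC measured by calcein-AM fluorescence imaging; cells exposed to compound for 24 h after a 24 h migration phase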
Method in brief: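 iPSC-derived (IMR90) neural crest cells seeded around silicone stoppers on PLO/laminin/fibronectin; after 24 h migration in N2-S with EGF/FGF, chemical added for 24 h. Calcein-AM/Hoechst stained 30 min, high-content imaged; bidirectional fit versus DMSO.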

[8] = CCTE_Mundy_HCI_Cortical_NOG_NeuronCount: CCTE's Neurite Outgrowth Assay in rat cortical cells for Neuron Count, Mundy Lab (AID 2284236; active means hit-call score of the fitted dose curve at least 0.9, where 1 is the maximum;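 further: neurons counted by imaging betaIII-tubulin and Hoechst stained cortical cells; cells exposed to compound for about 48 hours before fixation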)
Method in brief: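 Read-out: neuron number by high-content imaging of betaIII-tubulin (Alexa Fluor-488) and Hoechst-labelled rat primary cortical cells.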

[9] = CCTE_Mundy_HCI_Cortical_NOG_BPCount: CCTE's Neurite Outgrowth Assay in rat cortical cells for Branch Point Count, Mundy Lab (AID 2284237)
Method in brief: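 Measured 50.33 h after dosing, this morphology endpoint uses rat primary cortical cultures labelled for betaIII-tubulin. Branch points are quantified by high-content imaging, with DMSO as negative control and baseline.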

[10] = CCTE_Mundy_HCI_hNP1_Casp3_7: CCTE's Caspase-Glo 3/7 Assay in human neuroprogenitor cells for Apoptosis, Mundy Lab (AID 2284240)
Method in brief: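 Neuroepithelial-lineage stem cells from WA09 embryonic cells were treated with chemicals after 40–44 h of culture. Twenty-four hours later, caspase-3/7 activation was detected luminescently after a 30 min room-temperature reagent step, with DMSO as baseline.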

[11] = CCTE_Mundy_HCI_hNP1_CellTiter: CCTE's Cell Titer-Glo 2 Assay in human neuroprogenitor cells for Viability, Mundy Lab (AID 2284241; active means hit-call score of the fitted dose curve at least 0.9, where 1 is the maximum)
Method in brief: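 Measures ATP content in human neural progenitors derived from WA09 embryonic cells. Read-out at 26.5 hours after dosing, with DMSO serving as the negative control and baseline.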

[12] = CCTE_Mundy_HCI_Cortical_Synap_Neur_Matur_NeuronCount: CCTE's Synaptogenesis and Neurite Maturation Assay in rat cortical cells for Neuron Count, Mundy Lab (AID 2284242; active means hit-call score of the fitted dose curve at least 0.9, where 1 is the maximum)
Method in brief: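 Rat primary cortical cells, AraC added at DIV 5, dosed with media change from DIV 7 to DIV 12. Fixed, Hoechst-stained and immunolabelled for MAP2 and synaptophysin; neuron number counted by high-content imaging, loss fitted versus DMSO.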

[13] = IUF_NPC2c_oligodendrocyte_migration_120hr: Leibniz Research Institute for Environmental Medicine (IUF) 120-hour Neural Progenitor Cell Migration Assay for Oligodendrocyte Migration (NPC2c) (AID 2284297);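 further: O4-positive oligodendrocyte migration distance divided by radial glia migration distance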
Method in brief: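 Human fetal neural progenitor spheres (0.3 mm) are plated on poly-D-lysine/laminin in N2 differentiation medium and exposed for 120 h, with half-medium renewal at day 3. Oligodendrocyte (O4+) migration distance comes from ICC imaging, normalised to radial glia migration.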

[14] = IUF_NPC2a_radial_glia_migration_120hr: Leibniz Research Institute for Environmental Medicine (IUF) 120-hour Neural Progenitor Cell Migration Assay for Radial Glia Migration (NPC2a) (AID 2284298)
Method in brief: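 Human fetal-cortex neural progenitor spheres (0.3 mm) plated on poly-D-lysine/laminin in N2 differentiation medium, exposed 120 h at 37C with half-medium renewal at day 3. Radial glia migration distance (um) measured from Hoechst-stained nuclei images; DMSO baseline.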

[15] = IUF_NPC2a_radial_glia_migration_72hr: Leibniz Research Institute for Environmental Medicine (IUF) 72-hour Neural Progenitor Cell Migration Assay for Radial Glia Migration (NPC2a) (AID 2284299)
Method in brief: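 Human fetal neural progenitor spheres (0.3 mm) plated on poly-D-lysine/laminin in N2 differentiation medium and exposed from day 0 at 7 concentrations; radial glia migration distance from sphere edge measured at 72 h on brightfield images, mean of four directions, vs DMSO.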

[16] = IUF_NPC2b_neuronal_migration_120hr: Leibniz Research Institute for Environmental Medicine (IUF) 120-hour Neural Progenitor Cell Migration Assay for Neuron Migration (NPC2b) (AID 2284300)
Method in brief: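 0.3 mm hNPC spheres on poly-D-lysine/laminin in N2 differentiation medium exposed 120 h, half-medium refresh day 3; 7 concentrations, DMSO max 0.1%. Neuron (TUBB3) distance from sphere core by ICC imaging, normalised to radial glia migration.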

[17] = IUF_NPC3_neuronal_differentiation_120hr: Leibniz Research Institute for Environmental Medicine (IUF) 120-hour Neuronal Differentiation Assay (NPC3) (AID 2284301)
Method in brief: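 Primary human fetal neural progenitor spheres (GW 16-19, 0.3 mm) plated on poly-D-lysine/laminin in N2 medium, exposed from day 0 for 120 h with half-medium refresh at day 3. TUBB3+ cells as percent of Hoechst nuclei in migration area; DMSO baseline.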

[18] = IUF_NPC4_neurite_area_120hr: Leibniz Research Institute for Environmental Medicine (IUF) 120-hour Neuronal Morphology Assay for Neurite Area (NPC4) (AID 2284305; active means hit-call score of the fitted dose curve at least 0.9, where 1 is the maximum)
Method in brief: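 Human fetal cortex-derived neural progenitor spheres (0.3 mm, GW 16-19) plated on poly-D-lysine/laminin in N2 differentiation medium and exposed from day 0 for 120 h across 7 concentrations plus solvent control. Neurite area is mean pixel area per TUBB3-positive neuron via skeletonization, analysed relative to DMSO.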

[19] = IUF_NPC2-5_cytotoxicity_72hr: Cytotoxicity Assessment at 72 hours in the Leibniz Research Institute for Environmental Medicine (IUF) Neural Progenitor Cell Migration and Differentiation Assay for Cytotoxicity (NPC2-5) (AID 2284306; active means hit-call score of the fitted dose curve at least 0.9, where 1 is the maximum;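 further: LDH release into supernatant measured by resorufin fluorescence marking membrane damage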)
Method in brief: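 Human fetal (GW 16-19) neural progenitor spheres, 0.3 mm, plated on poly-D-lysine/laminin in N2 differentiation medium and exposed from day 0 to 7 concentrations plus solvent control (DMSO ≤0.1%). LDH-dependent resazurin-to-resorufin fluorescence in supernatant at 72 h.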

[20] = IUF_NPC2-5_cell_number_120hr: Cell Number Assessment at 120 hours in the Leibniz Research Institute for Environmental Medicine (IUF) Neural Progenitor Cell Migration and Differentiation Assay (NPC2-5) (AID 2284308);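 further: count of Hoechst-stained nuclei in migration zone around plated human neural progenitor spheres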
Method in brief: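 Human fetal neural progenitor spheres (0.3 mm) plated on poly-D-lysine/laminin in N2 differentiation medium, exposed five days across 7 concentrations with half-medium refresh at day 3. Hoechst-positive nuclei counted in migration area at 120 h, relative to DMSO.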

[21] = IUF_NPC2-5_viability_120hr: Viability Assessment at 120 hours in the Leibniz Research Institute for Environmental Medicine (IUF) Neural Progenitor Cell Migration and Differentiation Assay (NPC2-5) (AID 2284312)
Method in brief: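 Human fetal (GW 16-19) neural progenitor spheres of 0.3 mm were plated on poly-D-lysine/laminin in N2 differentiation medium and exposed from day 0 for 120 h, with half-medium refresh at day 3. Viability was read as alamar blue resazurin-to-resorufin fluorescence against DMSO.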

[22] = CCTE_Mundy_HCI_iCellGluta_NOG_NeuriteLength: CCTE's Neurite Outgrowth Assay in iCellGluta cells for Neurite Length, Mundy Lab (AID 2284318; active means hit-call score of the fitted dose curve at least 0.9, where 1 is the maximum)
Method in brief: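 Automated high-content imaging of betaIII-tubulin (Alexa Fluor-488) and Hoechst-stained cells gave neurite length, normalized to the DMSO baseline.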

[23] = IUF_NPC1_cytotoxicity_72hr: Cytotoxicity Assessment at 72 hours in the Leibniz Research Institute for Environmental Medicine (IUF) Neural Progenitor Cell Proliferation Assay (NPC1) (AID 2284332; active means hit-call score of the fitted dose curve at least 0.9, where 1 is the maximum;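 further: rising LDH signal means more cytotoxicity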)
Method in brief: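 Human fetal neural progenitor spheres (0.3 mm) in EGF/FGF proliferation medium, 37C, exposed 72 h without renewal. LDH release in supernatant read by resorufin fluorescence; gain of signal scored relative to dynamic range.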

[24] = CCTE_Mundy_HCI_iCellGluta_NOG_NeuriteCount: CCTE's Neurite Outgrowth Assay in iCellGluta cells for Neurite Count, Mundy Lab (AID 2284342; active means hit-call score of the fitted dose curve at least 0.9, where 1 is the maximum;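 further: chemical exposure about 48 hours starting 2 hours after plating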)

Measured: outcome

CC(C)O
inactive: all assays above

Reference: PubChem BioAssay (EPA / NIEHS)
